Results filed as inconclusive are left out. Values without a mark were called inactive. Calls follow the shape of the full dose curve. A value given as a limit tells only on which side of the number the result lay.
Potency is read from the fitted curve at half-maximal effect.

The nature of the first assay: Cell Viability - MRC5 (AID 434).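 Also: cells exposed to compound for 40 hours at 37 °C; potency reflects cytotoxicity seen as loss of intracellular ATP.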 The settings on record: MRC5 lung fibroblast viability, qHTS. Put shortly:
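qHTS cytotoxicity in human lung fibroblast MRC5 cells; 40 hr treatment, 37 °C; cellular ATP by luciferase luminescence; DMSO = 0%, 100 uM tamoxifen = 100% inhibition; Hill-fit AC50.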
For the molecule `CCC(C)(C)c1ccc(O)cc1`, the Potency is more than 92 µM.
Same read-out and setting: under `C[C@]12CCC(=O)C=C1CC[C@@H]1[C@@H]2CC[C@]2(C)C(=O)CC[C@@H]12` stands more than 92 µM; under `Nc1ccccc1`, more than 92 µM; under `CCOC(=O)CC(SP(=S)(OC)OC)C(=O)OCC` (stereo not drawn), more than 92 µM.
The same measure, in the same setting: with `C[C@]1(O)CC[C@H]2[C@@H]3CCC4=CC(=O)CC[C@]4(C)[C@@]3(F)[C@@H](O)C[C@@]21C` the figure was more than 92 µM.
The same measure, in the same setting: under `COc1cc(OC)c(OC)cc1C=O` stands more than 92 µM; under `CC(C)c1cccc(C(C)C)c1O`, more than 92 µM; under `COC(=O)C(c1ccccc1)C1CCCCN1` (stereo not drawn), more than 92 µM.
`Oc1ccc(Cl)cc1`: the Potency is more than 92 µM.
Same read-out and setting: with `CC(C)NC(C)C` the figure was more than 92 µM; with `NCCc1ccc(O)cc1`, more than 92 µM; with `O=P1(N(CCCl)CCCl)NCCCO1` (stereo not drawn), more than 92 µM.
The same measure, in the same setting: under `COP(=S)(OC)Oc1ccc(SC)c(C)c1` stands more than 92 µM; under `CCCC(C)(COC(N)=O)COC(N)=O`, more than 92 µM; under `Nc1ccccc1C(=O)O`, more than 92 µM.
On the same count and under the same terms, under `CN1C[C@H](C(=O)N[C@]2(C)O[C@@]3(O)[C@@H]4CCCN4C(=O)[C@H](Cc4ccccc4)N3C2=O)C=C2c3cccc4[nH]cc(c34)C[C@H]21` stands more than 92 µM; under `C[C@]12CCC(=O)C=C1CC[C@@H]1[C@@H]2CC[C@@]2(C)[C@H]1CC[C@]2(C)O`, more than 92 µM.
For the molecule `Clc1ccc(C(c2ccc(Cl)cc2)C(Cl)(Cl)Cl)cc1`, the Potency was more than 92 µM.

A short description of a further assay: Cell Viability - SK-N-SH (AID 435).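 Also: compound exposure lasted 40 h at 37 °C.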 The settings on record: SK-N-SH neuroblastoma cell viability qHTS. Put shortly: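 Cells seeded at 1500 per well and incubated 5 hr at 37 °C. Compound added, then 40 hr at 37 °C. CellTiter-Glo added, 20 min at room temperature, luminescence read.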
Regarding `CCC(C)(C)c1ccc(O)cc1`, the Potency was more than 92 µM.
On to `C[C@]12CCC(=O)C=C1CC[C@@H]1[C@@H]2CC[C@]2(C)C(=O)CC[C@@H]12`, for which the Potency is more than 92 µM.
For the molecule `Nc1ccccc1`, the Potency is more than 92 µM.
On the same count and under the same terms, under `C[C@]1(O)CC[C@H]2[C@@H]3CCC4=CC(=O)CC[C@]4(C)[C@@]3(F)[C@@H](O)C[C@@]21C` stands more than 92 µM.
Still for that read-out and setting: with `COc1cc(OC)c(OC)cc1C=O` the figure was more than 92 µM; with `CC(C)c1cccc(C(C)C)c1O`, more than 92 µM; with `COC(=O)C(c1ccccc1)C1CCCCN1` (stereo not drawn), more than 92 µM.
Still for that read-out and setting: under `Oc1ccc(Cl)cc1` stands more than 92 µM.
As for `CC(C)NC(C)C`, the Potency is more than 92 µM.
Same read-out and setting: with `NCCc1ccc(O)cc1` the figure was more than 92 µM; with `O=P1(N(CCCl)CCCl)NCCCO1` (stereo not drawn), more than 92 µM; with `COP(=S)(OC)Oc1ccc(SC)c(C)c1`, more than 92 µM.
Still for that read-out and setting: under `CCCC(C)(COC(N)=O)COC(N)=O` stands more than 92 µM; under `Nc1ccccc1C(=O)O`, more than 92 µM; under `CN1C[C@H](C(=O)N[C@]2(C)O[C@@]3(O)[C@@H]4CCCN4C(=O)[C@H](Cc4ccccc4)N3C2=O)C=C2c3cccc4[nH]cc(c34)C[C@H]21`, more than 92 µM.

These data come from PubChem BioAssay (NCATS).
